Not all results are given here.
aSyn UTR act = Activators via SNCA 5'UTR binding, MLPCN; alpha-synuclein 5'UTR reporter, activators screen; activity score, % (tested at 7.5 µM), hits read low; 7.1% of 300,000 active; in the data active = activity score below about -60%
Starred values were filed as active, the others as inactive.

SMILES	aSyn UTR act
CN(C)C(CNC(=O)c1ccc(C2SCCS2)cc1)c1ccccc1 (stereo not drawn)	-100*
CCCc1cc(=O)[nH]c(-n2[nH]c3c(c2=O)CCCC3)n1	56
CCN=c1scc(-c2ccc(F)cc2)n1/N=C/c1ccccn1	-73*
COc1ccc2nc(SCC(=O)/C(C#N)=C(\C)N)[nH]c2c1	-76*
CC(C)CNC(=S)NC(=O)c1ccccc1Cl	-93*
Nn1c(COc2ccccc2)nc2ccccc2c1=O	-70*
CCn1c(O)c(N=NC(=O)c2cccs2)c2ccccc21	-67*
Oc1ccc(/C=N/Nc2ccc3ccccc3c2)c(O)c1	-135*
O=C(COc1ccc(Cl)cc1Cl)Nc1ccccc1F	-175*
CC(C)C(=O)Nc1ccc2nn(-c3ccc(F)cc3)nc2c1	-71*
O=C(NC(=S)Nc1ccccc1F)c1ccc(Br)o1	-66*
Cc1cc(C(=O)N/N=C/c2cccc([N+](=O)[O-])c2)c(C)n1-c1ccccc1	-142*
COC(=O)c1ccc(/C=C2\Oc3ccccc3NC2=O)cc1	-110*
CCCN=C(C)C1=C(O)c2ccccc2C1=O	-94*
CC(=O)c1ccc(Nc2ccc(-c3ccccc3F)nn2)cc1	-172*
Cc1cc(O)ccc1N/C=C(\C#N)c1nc2ccccc2o1	-141*
Cc1ccc2nc3sc(C(=O)N4CCCc5ccccc54)c(N)c3cc2c1	-158*
O=C(Nc1ccc(N2CCCCC2)cc1)c1ccc2ccccc2n1	-173*
O=C(O)c1ccc(-c2noc(-c3cccc(F)c3)n2)cc1	-96*
COc1cc2ccccc2cc1C(=O)Nc1cc(C)ccn1	-94*
O=C(Cc1ccc(Br)cc1)N1CCc2ccccc2C1	-145*
CCCN1CCC(=O)N([C@H](CSc2ccc(OC)cc2)CC(C)C)CC1	-113*
O=C1c2ccccc2NC(c2ccco2)N1/N=C/c1ccco1 (stereo not drawn)	-92*
COc1ccc(C(=O)c2cc([N+](=O)[O-])ccc2N2CCOCC2)cc1	58
CCOc1ccc(NC(=O)COc2ccccc2)c([N+](=O)[O-])c1	-218*
SMILES	aSyn UTR act
Cc1ccc2c(C(=O)CSc3ccccc3)c(C)[nH]c2c1	-109*
CCCn1c(C2CCCN2c2nc(-c3cccc(Br)c3)cs2)nc2ccccc21 (stereo not drawn)	-93*
COc1cccc(C(=O)/C=C/Nc2ccc(NC(C)=O)cc2)c1	-125*
CC(=O)c1ccc(NC(=S)NCc2ccco2)cc1	-67*
O=C(Cn1cnc2ccccc2c1=O)c1ccc(Br)cc1	-153*
Cc1occc1C(=O)N/N=C/c1cccs1	-82*
NNc1nc(-c2ccccc2Cl)nc2sc3c(c12)CCCC3	-200*
O=C(Nc1ccc2c(c1)OCO2)N1CCN(S(=O)(=O)c2ccc(Cl)cc2)CC1	-68*
CCCn1nc(NC(=O)COC)c2cc3cc(C)ccc3nc21	-96*
O=C(Nc1ccc2c(c1)OCCO2)c1ccc(Cl)c([N+](=O)[O-])c1	-105*
CSc1nsc(SCC(=O)Nc2ccc(C(C)=O)cc2)n1	-262*
COc1cccc(/C=N/NC(=O)c2cc(-c3cccn3C)n[nH]2)c1O	95
CC1CCCCN1S(=O)(=O)c1ccc(C(=O)N(CCCN(C)C)c2nc3ccc(Br)cc3s2)cc1 (stereo not drawn)	67
O=C(COc1ncnc2cc(Cl)ccc12)c1ccc2c(c1)OCCO2	-92*
COc1ccc2sc(NCc3ccccc3)nc2c1	-112*
O=C(Nc1ccc(Br)cc1)Nc1ccccc1F	-232*
CC1CCc2nc(NC(=O)C3COc4ccccc4O3)sc2C1 (stereo not drawn)	63
Cc1ccccc1Nc1nnc(SCC(=O)Nc2ccccc2[N+](=O)[O-])s1	-81*
Cc1cc2sc3ccccc3c(=O)c2c(C)c1O	-96*
C/C(=N\Nc1ccc(C(=O)O)cc1)c1nc2ccccc2n1C	-148*
Cc1cc(-c2ccc(Cl)s2)n[nH]1	-80*
Cc1cccn2cc(-c3ccc(F)cc3)nc12	-88*
COCCCNC(=O)/C=C1\Sc2ccccc2N(Cc2ccccc2F)C1=O	-94*
CCCCCCCC(=O)Nc1ccc(C(=O)N/N=C/c2cccc([N+](=O)[O-])c2)cc1	76
O=[N+]([O-])c1ccc(O)c2ncccc12	72
SMILES	aSyn UTR act
COc1ccc(/C=C/c2cc(=O)c3cc(Cl)ccc3o2)cc1	-253*
Cc1cc(Br)ccc1-n1[nH]c(C)c(C=Nc2cccc3nsnc23)c1=O	-70*
CCC(=O)Nc1nc2ccc3sc(C)nc3c2s1	-86*
CCOc1ccc2nc(NC(=O)c3ccccn3)sc2c1	80
O=C(Nc1ccon1)c1ccc(OC2CCCC2)cc1	-102*
CC(C)NC(=O)CCc1nnc(Cc2cccc(C(F)(F)F)c2)o1	-95*
CN(C)c1ccc(NC(=S)c2ccccn2)cc1	97
O=C(NCCc1ccc(F)cc1)Nc1ccccc1	-70*
CCSc1nnc(NC(=O)C2CCCCC2)s1	-98*
CCOc1ccc(NC(=O)C2C3CC/C=C\CCC32)cc1 (stereo not drawn)	-87*
Cc1ccc(C(=O)NCCOc2ccc(Cl)cc2)cc1	-88*
O=C(CCc1nnc(Cc2cccc(C(F)(F)F)c2)o1)NCCc1ccccc1F	-71*
CC1(C)CC(=O)C2=C(C1)Nc1ccccc1N=C2	-163*
CC(C)(C)NC(=O)N1CCN(c2nc3ccc(Cl)cc3s2)CC1	-156*
O=C(/C=C/c1ccc(Cl)c(Cl)c1)NC1=NCCS1	-104*
CCOC(=O)CSC1=C(C#N)C(C)C2=C(CCCC2=O)N1 (stereo not drawn)	-62*
O=C(CSc1ccccn1)Nc1ccc2c(c1)OCCO2	-65*
Oc1ccc(CNc2ccccc2F)c2cccnc12	87
CCc1ccc(-c2ccc(SCC(=O)Nc3nnc(C)s3)nn2)cc1	-83*
CCOC(=O)c1ccc(N/C=C2/CCCC(C)C2=O)cc1 (stereo not drawn)	-153*
CC(=O)c1ccc(NC(=O)/C(Cl)=C/c2ccccc2)cc1	-175*
CCOc1ccc(-c2cc(C(=O)NN)[nH]n2)cc1	-69*
Cc1ccccc1NC(=O)c1ccc2c(c1)OCCO2	-157*
CC(C)/C(=N/Nc1ccccc1[N+](=O)[O-])c1ccccc1	-86*
C/C(=N\NC(=O)CSc1nc(C)[nH]c1[N+](=O)[O-])c1ccc(F)cc1	-109*
SMILES	aSyn UTR act
CCN(CC)c1nc(C#N)cc(-c2ccc(OC)cc2)n1	-69*
COc1ccc(/C=N/Nc2nc3ccccc3[nH]2)cc1OC	-228*
c1ccc(-c2noc(CCC3CCCC3)n2)cc1	-121*
CCN(CC)S(=O)(=O)c1cccc(C(=O)Nc2cccc(C)c2)c1	-124*
O=C(Nc1ccccc1)N(CCCN1CCOCC1)Cc1ccccc1F	-84*
Cc1cc(C(=O)CSc2nncn2C)c(C)n1-c1ccccc1	-67*
Cc1ccc2oc(-c3ccc(C)c(NC(=S)NC(=O)c4cccs4)c3)nc2c1	-193*
CCC(C)NC(=O)c1cc(-c2ccccc2O)on1 (stereo not drawn)	-83*
Cc1ccc(NC(=O)c2ccc(F)cc2)nc1	-107*
Cc1c(C)n(C)c2ccc(C(=O)NCCc3ccco3)cc12	-74*
Nc1ncccc1OCc1ccc(Br)cc1	-159*
O=C(NC1CCCCC1)C(=S)NC1CCCCC1	-106*
c1ccn2cc(CSc3nnc4ccccn34)nc2c1	-90*
Cc1ccc(NC(=O)Nc2ccccc2CC[N+](=O)[O-])cc1	-79*
C/C(=N\N=C\c1ccccc1F)c1nnn(-c2nonc2N)c1C	-79*
CCn1cc(Cl)c(C(=O)Nc2nccs2)n1	-82*

Bioassay records deposited in PubChem by Broad Institute.
